Rows were chosen to be rich in hits. Some 7.1% of all compounds tested hit in one or more screens of this group.
IL-1B inflam inh: blocks inflammasome-driven IL-1 beta release; AID 743279; hit rate 4.7% among 360,000; activity change, % at 57.5 µM; THP-1 LPS/ATP IL-1B secretion, AlphaLISA, 16 h; stronger effect = lower value; in the data active means activity change below about -50%; inconclusive means mostly about -30% to -49%; further: on the % scale 0 is the no-effect control and ±100 the full control effect
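THP-1 cells pretreated 1 hr with compounds (up to 57.5 uM final), then stimulated with LPS (250 ng/mL final) plus ATP (1.25 mM final); secreted IL-1B measured by AlphaLISA after 16 hr, decreased signal indicating inhibition.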
MCF10A rereplic: inducers of DNA re-replication in MCF 10A breast cells; AID 624296; MCF 10A DNA re-replication, Hoechst nuclear intensity, 48 h; Potency, µM (highest dose often 46.1 µM), inactives show at the highest dose activity, positive = re-replication, most hits filed as activators; hit rate 2.9% among 350,000; further: potency means the concentration at half of the fitted maximal effect; % of control where 0% means no effect; nearly all actives have a fitted effect of over 50% in size
SW480 rerep: DNA re-replication induction in SW480 cells; AID 624297; hit rate 1.8% among 340,000; SW480 DNA re-replication, Hoechst DNA content imaging, 48 h; Potency, µM (top dose mostly 46.1 µM), for the others: at the highest dose re-replication activation, usual class: activators; further: potency means the concentration at half of the fitted maximal effect; % of control where 0% means no effect; nearly all actives have a fitted effect of over 55% in size
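Hoechst fluorescence of nuclei (405 nm excitation, 500-530 nm emission) measured by plate-scanning imager after 48 hr compound exposure at 37 C; re-replication scored as increased number of nuclei with elevated intensity.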
ATXN2 expr inh: ATXN2 expression inhibition; HEK-293 ATXN2-luciferase reporter, luminescence, 24 h; Potency, µM (titrated, usually from 57 µM), for inactives: at the top dose activity change, negative = inhibition, actives largely listed as inhibitors; hit rate 0.72% among 360,000; AID 1745845; further: potency means the concentration at half of the fitted maximal effect; on the % scale 0 is the no-effect control and ±100 the full control effect; nearly all actives have a fitted effect of over 55% in size
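qHTS (up to 57 uM final) was run with 24 h compound exposure of reporter cells at 37 °C. Each well was multiplexed: SteadyGlo luminescence measured ATXN2-luciferase expression after a fluorogenic Gly-Phe-AFC viability readout (25 uM final).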
ATXN viability: reduces viability in counter-screen for ATXN expression inhibitors; S2 cells (HEK-293 line with an ATXN2-luciferase reporter) viability, CellTiter-Fluor protease fluorescence, 24 h; Potency, µM (highest dose often 56.7 µM), usual class: cytotoxic; hit rate 0.49% among 400,000; further: potency means the concentration at half of the fitted maximal effect; nearly all actives have a fitted effect of over 40% in size
PINK1 modulator: PINK1 expression modulation | PINK1 immunofluorescence, high-content cytometry, 24 h | Potency, µM (series often up to 76.6 µM), for the others: at the highest dose activation (PINK1 increase), usual class: activators | hit rate 0.2% among 410,000 | AID 624263; active means well fitted activation curve with a large enough effect; inconclusive means small, poorly fitted or top-dose-only effect; cell line not stated here; further: potency means the concentration at half of the fitted maximal effect; % of control where 0% means no effect; nearly all actives have a fitted effect of over 65% in size
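PINK1 protein, normally rapidly degraded, was detected by immunofluorescence after 24 hour compound treatment of a stable cell line. Titration data (5 concentrations) came from laser-scanning cytometry, with CCCP-treated wells as controls.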
Starred values were filed as active, the others as inactive; i = inactive; ? = inconclusive; . = no result shown; ! = not confirmed by another sample; [ ] = another dose, or the depositor's remark. Unless noted, the call rests on the fitted dose curve; in most records, active means well fitted curve in the direction sought with a large enough effect; inconclusive means small, poorly fitted or top-dose-only effect, or another doubt; inactive means no such curve, though single readings can be large; an effect the other way counts as inactive or inconclusive.

SMILES	IL-1B inflam inh	MCF10A rereplic	SW480 rerep	ATXN2 expr inh	ATXN viability	PINK1 modulator
C/C(=N\NC(=O)c1ccccc1Cl)c1ccccn1	117.5	?	?	.	?	1.8%
CCN(CC)S(=O)(=O)c1ccc(N/N=C(\C)c2cccnc2)nc1	-50.9*	-8.0%	0.1%	-2.2%	i	6.9%
Cc1cc(C)nc(/N=C(\N)Nc2cccc([N+](=O)[O-])c2)n1	-96.6*	-2.5%	-5.3%	-8.6%	?	4.0%
O=C1NC[C@H](Cc2ccccc2)N(C[C@@H]2CCCN2C[C@H](Cc2ccccc2)N2C[C@H](Cc3ccccc3)N(CC3CCCCC3)C(=O)C2=O)C1=O	-76.6*	.	.	?	.	2.9%
Oc1cccc(/C=N/Nc2cc(N3CCOCC3)nc(N3CCOCC3)n2)c1	-54.0*	?	5.8µM*	-2.6%	i	0.8%
O=[N+]([O-])c1ccc(SNc2ccccc2)c([N+](=O)[O-])c1	-8.1	26.7%	-1.6%	-12.1%	i	?
CCc1cccc(NC(=O)c2ccc(CNS(=O)(=O)c3ccc4c(c3)C(C)(C)C(=O)N4C)cc2)c1	.	.	.	.	.	-0.1%
O=C(Nc1ccc2nc3n(c(=O)c2c1)CCCCC3)c1c(F)ccc([N+](=O)[O-])c1F	-101.8*	?	1.3µM*	7.08µM*	.	-1.3%
COCCCN(C(=O)c1ccco1)c1nc(-c2ccc(OC)cc2)cs1	-15.8	?	17.8%	-1.4%	i	0.7%
Oc1ccc(C=NNc2ccccn2)c(O)c1	20.0	16.4µM*	?	?	?	-1.3%
COc1cc(-c2coc3c(C(=O)NCc4ccc(N(C)C)cc4)cccc23)ccc1O	-53.1*	.	.	?	?	0.6%
c1ccc(-c2nc(N3CCOCC3)c3ccccc3n2)nc1	2.7	?	?	-25.8%	?	1.6%
O=C(NN=Cc1ccc2c(c1)OCO2)C1CC1	-12.5	-4.0%	3.8%	-1.2%	i	3.1%
O=C(N/N=C/c1ccc(OC(F)F)cc1OC(F)F)NC1CCCCC1	-80.6*	?	-26.4%	21.5%	i	10.6%
CCN1C/C(=C/c2cccs2)c2nc3ccccc3c(C(=O)O)c2C1	-6.7	10.1%	0.1%	-7.1%	i	1.2%
CCN1CCN(C(=O)c2sc3ncnc(NCC4CCCO4)c3c2C)CC1 (centres undefined)	.	.	.	.	i	-0.5%
O=C(O)c1ccc(S(=O)(=O)/N=C2\C=C(Nc3ccccc3F)C(=O)c3ccccc32)cc1	-96.9*	1.46µM*	6.51µM*	7.94µM*	7.94µM*	-3.5%
COc1ccc(/C=C/C(=O)C2(O)CCCCC2)cc1OC	-91.4*	?	?	13.4%	i	-0.5%
O=c1[nH]c2ccccc2nc1Cc1ccccc1	0.0	18.5%	-19.0%	40.6%	i	0.1%
O=C(NC1CCCCC1)C(c1cccs1)N(C(=O)C(F)(F)F)c1ccccc1 (centres undefined)	15.5	14.6µM*	?	8.7%	i	.
COc1ccc(C(C)=O)cc1CSc1nnc(Nc2ccccc2)s1	-28.2	5.5%	1.0%	?	i	5.5%
NC(=O)NO	18.6	2.4%	13.4%	7.69µM*!	i	-0.4%
O=S(OCCN1CCCC1)C(c1ccccc1)c1ccccc1 (centres undefined)	-90.3*	?	-9.2%	7.0%	?	0.3%
CCOc1ccc(N)c(SSc2cc(OCC)ccc2N)c1	0.0	?	17.0%	.	1µM*	-1.1%
CCN(CCNC(=O)Nc1ccc(Cl)cc1)c1ccccc1	-6.2	18.4µM*	?	?	i	?
SMILES	IL-1B inflam inh	MCF10A rereplic	SW480 rerep	ATXN2 expr inh	ATXN viability	PINK1 modulator
COc1cc(-c2cc(C)c3cccc(OC)c3n2)cc2c1OCCN(C(=O)Cn1nc(C)cc1C)C2	.	.	.	.	i	-0.2%
COc1cccc(N2CCN(CC(=O)Nc3ccc(S(=O)(=O)N4CCCCCC4)cc3)CC2)c1	39.3	12.3%	3.5%	-6.0%	?	2.0%
CCO[C@@H]1O[C@H](C(COCc2ccccc2)OCc2ccccc2)[C@H](OCc2ccccc2)[C@H]1O (some centres undefined)	.	.	.	-18.4%	i	.
C/C(=N\NC(=O)c1c(Br)c(C)nn1C)c1ccc(NC(=O)C(C)Oc2ccc(Cl)cc2C)cc1 (centres undefined)	-11.1	16.4µM*	9.4%	?	i	2.1%
COC(=O)c1ccc(/C=C/C(=O)c2cccc(OC)c2)cc1	-101.4*	?	?	14.2%	i	-2.0%
O=C(NCCN1C(=O)S/C(=C\c2cccnc2)C1=O)c1cc(S(=O)(=O)N2CCOCC2)ccc1F	0.0	16.5%	2.06µM*	.	i	1.4%
COc1ccc(CCNC(=O)c2ccc3c(c2)N(Cc2ccccc2C)C(=O)c2ccccc2S3)cc1OC	.	.	.	.	.	0.6%
O=S(=O)(NCc1cccs1)c1ccc(Br)cc1	-14.3	10.1%	-12.4%	0.3%	i	3.0%
Cc1ccc(NC2=CC(=O)C(=O)c3ccccc32)c(C)c1	-8.3	-4.9%	8.7%	.	?	-1.3%
Cc1cc(C)cc(N(C(=O)c2snc(C(N)=O)c2N)C(C(=O)NCC2CCCO2)c2ccc(C)o2)c1 (centres undefined)	-51.0*	?	?	-9.9%	i	-2.0%
CCNC(=S)/C(=C(/[O-])c1ccc([N+](=O)[O-])cc1)[n+]1ccccc1	-29.5	-7.4%	-5.3%	1.3%	i	-0.2%
CCCC(=O)Nc1ccc(-c2csc(-c3cccnc3)n2)cc1	-29.8	5.8%	14.4%	-35.1%	i	8.5%
C/C(=N\NC(=O)c1ccc(Cl)c(Cl)c1)c1ccccn1	-103.4*	-24.1%	?	?	?	-0.1%
c1ccc(Cc2nnc(Sc3ccccc3)c3ccccc23)cc1	-68.1*	?	14.6µM*	-38.3%	i	3.2%[38.3 µM]
Cc1ccc(Cc2cnc(NC(=O)c3ccc4c(c3)CC(c3ccccc3)OC4=O)s2)cc1 (centres undefined)	.	.	.	3.4%	i	0.5%
N#C/C(=C1\SCC(c2ccccc2Cl)S1)n1ccnc1 (centres undefined)	.	.	.	-3.8%	i	.
N#C/C(=C\c1ccc(O)c([N+](=O)[O-])c1)C(=O)NCc1ccccc1	40.5	?	1.9%	.	?	8.9%
CCOCCCn1c(=NC(C)=O)c(C#N)cc2c(=O)n3ccccc3nc21	-3.9	2.59µM*	7.31µM*	0.7%	.	0.8%
CCCc1c(C(=O)N/N=C/C(C)=C/c2ccccc2)nnn1-c1nonc1N	-18.8	0.9%	26.7%	-6.9%	i	3.2%
CC(C)(C)n1nnnc1C(c1ccccc1)N1CCCN(Cc2ccc(F)cc2)CC1 (centres undefined)	-29.1	.	.	-2.8%	i	-0.1%
